Results published in PubChem BioAssay AID2153 (The Scripps Research Institute Molecular Screening Center, 2009).
The whole screen tested about 2,400 compounds, of which about 2,000 (83%) were called active.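 How the source made its calls: active means inhibition above the solvent-only control well mean plus 3 SD, limit set per screening run (cut at about 23% in these data); inactive means the rest.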 So high a share suggests a set chosen from earlier hits. The list is a sample of the results.

molecular target: Guanyl-specific ribonuclease T1 (Aspergillus oryzae (strain ATCC 42149 / RIB 40)) (UniProt P00651); test: blockers of Aspergillus RNase T1 cleavage – biochemical, fluorescence polarization, counter-screen for TPT1 inhibitor project (AID 2153); details: 1536-well, at 5 µM, active compounds read high;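 further: plate controls were DMSO wells with enzyme for no effect and wells without RNase T1 for full effect; inhibitors block cleavage so intact labeled substrate keeps polarization high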
Sequence (P00651 whole entry, looked up): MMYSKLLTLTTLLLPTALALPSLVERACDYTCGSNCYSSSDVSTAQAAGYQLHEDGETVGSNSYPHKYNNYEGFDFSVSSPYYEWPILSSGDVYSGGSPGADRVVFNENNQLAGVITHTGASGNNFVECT

Compound	inhibition
CCC(=C/c1sc2ccc3ccccc3c2[n+]1C)/C=C1\Sc2ccc3ccccc3c2N1C	104% (active)
Cc1ccc(Nc2nc(Cl)c(C=O)s2)cc1	77.2% (active)
Nc1nonc1-n1nnc(C(=O)N/N=C/c2cc(Br)ccc2O)c1CSC1=NCCS1	41.6% (active)
CC(C)(C)c1ccc(/C=C2\Oc3c(ccc(O)c3CN3CCN(CCO)CC3)C2=O)cc1	45.6% (active)
CCOc1nnc(C)c2c(C)n(-c3cccc(Cl)c3)nc12	88.4% (active)
Cc1c(C(=O)OC(C)C)sc(NC(=O)c2cccnc2)c1C#N	38.8% (active)
N#C/C(=C/c1ccc(N2CCOCC2)o1)C(=O)N1CCOCC1	178% (active)
Cc1ccc(-c2nn(-c3ccccc3)cc2/C=C2\SC(=S)N(CCCCCC(=O)O)C2=O)o1	73.6% (active)
Cc1ccc(N=C2NC(=O)/C(=C/C=C/c3ccco3)S2)cc1C	30.5% (active)
CN1/C(=C\C=C2\N=C(c3ccc(F)cc3)OC2=O)C(C)(C)c2ccccc21	140% (active)
Cc1ccc2[nH]c(=O)c(CN3CCCCC3)c(-c3ccccc3)c2c1	3.06% (inactive)
COc1ccccc1/C=N/Nc1nc(C)c(C(C)=O)s1	39.1% (active)
Cc1cccc(COc2ccccc2/C=N/Nc2ccc([N+](=O)[O-])cc2)c1	98.6% (active)
C[n+]1ccc(/C=C/c2c[nH]c3ccccc23)cc1	63.7% (active)
NNC(=O)c1oc2nc(-c3ccccc3)cc(-c3ccco3)c2c1N	43.8% (active)
CC(=O)n1c(C=Nc2ccccc2)c(O)c2ccccc21	84.6% (active)
CCOc1ccc(/C=C2\SC(=S)N(NC(=O)c3ccncc3)C2=O)cc1OC	65.5% (active)
Cc1nc2ccccc2nc(=O)c1NNc1ccc([N+](=O)[O-])cc1	47.2% (active)
COc1cc(/C=C2/C(=O)NN(c3cccc(Cl)c3)C2=O)cc(Br)c1O	150% (active)
CN1C(=O)/C(=C\c2ccc(-c3ccccc3)o2)SC1=S	96.2% (active)
CC1=CC2=NC(=O)/C(=C/c3coc4ccccc4c3=O)C(=N)N2O1	45.6% (active)
O=C(Cc1nc2ccccc2[nH]c1=O)c1ccc(Cl)cc1	65.7% (active)
CN=c1scc(-c2cc(OC)ccc2OC)n1/N=C/c1c(C)[nH]c2ccccc12	32.1% (active)
Cc1c(-c2ccccc2)cn2c1-c1ccc(C)n1CC2	47.3% (active)
Cc1ccc2cc(/C=N/Nc3ccc(C(=O)O)cc3)c(Cl)nc2c1	46.9% (active)

Compound	inhibition
N#C/C(=C/c1ccc(N2CCCCC2)o1)C(=O)NCCc1c[nH]c2ccccc12	170% (active)
CC1CCN(C(=O)c2ccc3c(c2)NC(=O)CN3)CC1	52.2% (active)
COc1cc(N2CCCC2)c(OC)cc1/C=C(/C#N)c1cccc(Br)c1	91.3% (active)
C=CCC1=C/C(=C\c2c(N)n3nc(CC(=O)N4CCOCC4)sc3nc2=O)C=C(OC)C1=O	106% (active)
COc1cc(/C=C(\C#N)c2nc3c(s2)CC(C)CC3)ccc1O (stereo not given)	125% (active)
CCOc1cc(/C=C(\C#N)c2nc(-c3cccs3)c(NC(C)=O)s2)ccc1O	95.6% (active)
CN(C)CCCn1c(N)c(C#N)c2nc(C#N)c(C#N)nc21	58.9% (active)
CCCOc1ccc(Cn2c(O)cc(=O)[nH]c2=O)cc1	30.3% (active)
O=C1NC(=O)C2C1C(c1ccc([N+](=O)[O-])cc1)=NN2Cc1ccccc1 (stereo not given)	48% (active)
O=[N+]([O-])c1ccc(N/N=C/c2ccccc2)cc1	52.2% (active)
O=S(=O)(O)Oc1c[nH]c2ccccc12	49.5% (active)
COc1ccc(C2=NN(C(=O)c3ccccc3C(=O)O)C(c3ccccc3O)C2)cc1 (stereo not given)	37.9% (active)
CCC(c1nnnn1Cc1ccco1)N(Cc1cc2cc(OC)ccc2[nH]c1=O)C1CCCCC1 (stereo not given)	17.9% (inactive)
Cc1sc2nc(COC(=O)C(NC(=O)c3ccc(Cl)cc3Cl)C(C)C)[nH]c(=O)c2c1C (stereo not given)	66.8% (active)
CCN(CC)c1ccc(/C=N/Nc2nc(C)cc(C)n2)c(O)c1	44.9% (active)
Nc1c(C(=O)c2cccs2)sc2nsc(SCCN3CCCCC3)c12	73.8% (active)
CCOC(=O)c1c(NC(=S)Nc2ccccc2)sc2c1CCN(C)C2	54% (active)
O=C(N/N=C/c1sc(N2CCCCC2)nc1-c1cccs1)c1cccnc1	51.2% (active)
CCOC(=O)C1=C(C)Nc2sc(C(=O)c3ccc(Br)cc3)c(N)c2C1c1ccc(C(=O)OC)cc1 (stereo not given)	37.3% (active)
N#CC1=C(N)Oc2c(sc3ccccc23)C1c1ccco1 (stereo not given)	76.9% (active)
CCN(CC)C(=O)CSC(Nc1cccc(F)c1)=C(C#N)C#N	61.1% (active)
Cc1cccn2c(=O)c(/C=C3\SC(=S)N(CC(C)C)C3=O)c(NCCCOC(C)C)nc12	131% (active)
COC(=O)c1[nH]c2cccc(C)c2c1NC(=O)CN1CCCc2ccccc21	29.8% (active)
O=C(CN1C(=O)c2ccccc2C1=O)NCc1ccc(C(=O)O)cc1	15.9% (inactive)
O=C(/C=C/c1ccc(N2CCOCC2)cc1)c1ccccc1	91.3% (active)

Compound	inhibition
COc1cc2c(cc1O)[C@H](Cc1ccc(Oc3cc(C[C@@H]4NCCc5cc(OC)c(O)cc54)ccc3O)cc1)NCC2	44.2% (active)
CS(=O)(=O)c1ccc2c(c1)SC1=NC(=O)/C(=C/c3ccco3)C(=N)N12	60.6% (active)
CCOc1ccc(-n2c(O)c(/C=N/c3ccnn3Cc3ccncc3)c3ccccc3c2=O)cc1	92% (active)
Cc1ccc(-n2c(C)cc(/C=N/Nc3ccc([N+](=O)[O-])cn3)c2C)c(C)c1	76.1% (active)
Cc1ccc(S(=O)(=O)N(C)c2nc3ccccc3n3c(C(C)C)nnc23)cc1	3.03% (inactive)
CCOC(=O)/C(C#N)=C/c1ccc(N2CCN(Cc3ccccc3)CC2)cc1	92.8% (active)
Cn1c2ccccc2c2cc(/C=C(\NC(=O)c3ccccc3)C(=O)NCC(=O)O)ccc21	92.9% (active)
CC[n+]1cc(C)ccc1/C=C/c1ccc(N(C)C)cc1	51.2% (active)
Cn1ccc(=NC=C(C#N)C#N)c2ccccc21	31.9% (active)
Cn1cccc1/C=C1\SC(=S)N(NC(=O)c2ccc(Cl)cc2)C1=O	113% (active)
CCOC(=O)/C(C#N)=C/c1ccc(N2CCCCC2)cc1	129% (active)
CCOc1ccc2nc(/N=C/c3nc(-c4ccccc4)oc3O)sc2c1	65.4% (active)
Cc1cccc2cc3c(N)c(C(=O)N4CCCc5ccccc54)sc3nc12	68.5% (active)
Cc1ccc(C)c2[nH]c(=O)c(CCNC(=O)CC(C)C)cc12	6.2% (inactive)
Cc1ccc(Nc2ccccc2N)cc1	36% (active)
Cc1cccc(NC(=O)c2ccc(COc3ccccc3[N+](=O)[O-])o2)n1	8.35% (inactive)
COc1cc(/C=C2/SC(=S)N(Cc3ccccc3)C2=O)cc(OC)c1O	108% (active)
O=C(O)C(c1ccccc1)N1C(=O)/C(=C\c2ccc(-c3cccc(Cl)c3)o2)SC1=S (stereo not given)	146% (active)
CCn1c(/C=C/c2ccc([N+](=O)[O-])o2)nc2ccccc2c1=O	49.4% (active)
O=C1Nc2cc(C(=O)N3CCN(c4ccc(F)cc4)CC3)ccc2NC1CSCc1cccc(F)c1 (stereo not given)	116% (active)
CN(C)c1ccc(/C=C2\NC(=S)N(Cc3ccccc3)C2=O)cc1	144% (active)
CCN1/C(=C\c2ccc3ccccc3[n+]2CC)Sc2cc(C)ccc21	88.3% (active)
O=C(NNc1c2ccccc2nc2ccccc12)c1cc2ccccc2cc1O	46.8% (active)
CCCCCCc1cc2cc(-c3nnc(-c4ccccc4)o3)c(=O)oc2cc1O	110% (active)
COc1ccc(N=C(C)c2sc3ccccc3c2O)cc1	82.8% (active)

Compound	inhibition
CCOC(=O)c1c(CC(C)C)csc1/N=C/C1=C(O)CCCC1=O	17.9% (inactive)
N#C/C(=C(/O)COC(=O)COc1ccc(Cl)cc1)c1nc2ccccc2[nH]1	50.6% (active)
CC(=O)c1cc(NC(=O)c2ccccc2)c(=O)oc1/C=C/N(C)C	123% (active)
COc1cc(/C=C(\C#N)c2nc3ccccc3[nH]2)ccc1O	112% (active)
CCN(CC)c1ccc2cc(C(N)=O)/c(=N\NC(=O)c3ccncc3)oc2c1	135% (active)
CC(C)c1ccc(Nc2nnc(SCC(=O)c3nnc(-c4ccccc4)o3)s2)cc1	29.1% (active)
CN1C(=O)/C(=C/C=C2\SCCN2C)OC1=S	165% (active)
CSC1=N/C(=C\C=C\c2cccs2)C(=O)S1	64.5% (active)
Cc1c(CC(=O)N2CCN(C(=O)C3COc4ccccc4O3)CC2)c(=O)oc2c(O)c(O)ccc12 (stereo not given)	8.71% (inactive)
Cc1cc(/C=C2/SC(=O)N(CC(=O)N3CCCC3)C2=O)ccc1N1CCOCC1	78.1% (active)
CN(c1ccccc1)c1ccc(/C=c2\s/c(=C(/C#N)C(=O)C(C)(C)C)n(Cc3ccco3)c2=O)cc1	125% (active)
Cc1cc(O)c(C(=O)/C=C/c2c(F)c(F)c(F)c(F)c2F)c(=O)o1	81.2% (active)
Cc1ccc(CSCC2Nc3ccc(C(=O)N4CCN(c5ccc(F)cc5)CC4)cc3NC2=O)cc1 (stereo not given)	22.8% (active)
NC(=O)c1c(Nc2nc3c(F)cccc3s2)sc2c1CCCC2	97.8% (active)
N#C/C(=C\c1ccc(N2CCOCC2)o1)C(=O)N1CCOCC1	165% (active)
Cc1cc(C)c(/C=C2\C(=O)Nc3ccccc32)[nH]1	118% (active)
Fc1ccc2nc(Nc3nc4c(s3)CCCC4)sc2c1	37.5% (active)
COc1ccc(Cc2nc(-c3ccccn3)no2)cc1OC	13.1% (inactive)
Cc1cc(/C=N/Nc2ccc([N+](=O)[O-])cn2)c(C)n1-c1cccc(C(=O)O)c1	62.8% (active)
CN1/C(=c2/s/c(=C3/C(=O)N(c4ccccc4)NC3=Nc3ccccc3)n(C)c2=O)C(C)(C)c2ccccc21	92.8% (active)
O=C(Nc1ccc(S(=O)(=O)Nc2nccs2)cc1)c1cc(-c2ccncc2)nc2ccccc12	64.3% (active)
O=C(C[n+]1cc(Br)cc2ccccc21)c1ccc(F)cc1	54.2% (active)
Oc1ccc(/C=N/Nc2nc(-c3ccccc3F)nc3ccccc23)c(O)c1	41.4% (active)
CCN1/C(=C/c2ccc3ccc(C)cc3[n+]2CC)Sc2ccccc21	59.6% (active)
Cc1ccc(CC2S/C(=C(/C#N)C(=O)N3CCOCC3)N(c3ccccc3)C2=O)cc1 (stereo not given)	14.3% (inactive)
